For 39 molecules, residual activity results are on record in ChEMBL document CHEMBL2218924, “A broad activity screen in support of a chemogenomic map for kinase signalling research and drug discovery” (Biochem J, 2013).

The target of assay [1] is T1, cGMP-dependent protein kinase 1 (Homo sapiens) (UniProt Q13976).
T1 sequence (whole entry): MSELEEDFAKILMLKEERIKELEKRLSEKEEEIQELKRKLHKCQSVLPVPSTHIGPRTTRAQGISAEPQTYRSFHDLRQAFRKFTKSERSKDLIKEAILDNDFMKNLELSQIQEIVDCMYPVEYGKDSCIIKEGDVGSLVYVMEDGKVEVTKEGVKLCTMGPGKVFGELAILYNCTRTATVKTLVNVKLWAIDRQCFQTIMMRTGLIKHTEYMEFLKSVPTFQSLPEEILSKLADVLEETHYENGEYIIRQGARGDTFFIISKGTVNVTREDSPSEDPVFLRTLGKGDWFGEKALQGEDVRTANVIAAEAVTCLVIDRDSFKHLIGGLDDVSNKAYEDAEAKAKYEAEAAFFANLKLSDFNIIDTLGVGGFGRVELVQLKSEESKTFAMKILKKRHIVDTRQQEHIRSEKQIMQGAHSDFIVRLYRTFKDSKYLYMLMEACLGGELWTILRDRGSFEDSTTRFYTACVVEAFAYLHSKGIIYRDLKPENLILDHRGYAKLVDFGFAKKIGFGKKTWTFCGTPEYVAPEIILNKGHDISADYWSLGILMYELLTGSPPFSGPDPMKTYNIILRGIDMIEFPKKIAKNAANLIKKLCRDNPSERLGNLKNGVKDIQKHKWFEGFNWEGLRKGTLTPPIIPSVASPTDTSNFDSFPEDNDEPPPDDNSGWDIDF
The conditions noted are these: at 1 µM.

Assay [2] deals with T1, cGMP-dependent protein kinase 1 (Homo sapiens). The conditions noted are these: at 10 µM.
Assay [3] has the same target. The conditions noted are these: at 1 µM. The source holds these as a separate data set.
Assay [4] shares this target. As to conditions: at 10 µM. This is another data set of the same source.
In assay [5] the target is T2, MAP kinase-activated protein kinase 5 (Homo sapiens) (UniProt Q8IW41).
T2 sequence (whole entry): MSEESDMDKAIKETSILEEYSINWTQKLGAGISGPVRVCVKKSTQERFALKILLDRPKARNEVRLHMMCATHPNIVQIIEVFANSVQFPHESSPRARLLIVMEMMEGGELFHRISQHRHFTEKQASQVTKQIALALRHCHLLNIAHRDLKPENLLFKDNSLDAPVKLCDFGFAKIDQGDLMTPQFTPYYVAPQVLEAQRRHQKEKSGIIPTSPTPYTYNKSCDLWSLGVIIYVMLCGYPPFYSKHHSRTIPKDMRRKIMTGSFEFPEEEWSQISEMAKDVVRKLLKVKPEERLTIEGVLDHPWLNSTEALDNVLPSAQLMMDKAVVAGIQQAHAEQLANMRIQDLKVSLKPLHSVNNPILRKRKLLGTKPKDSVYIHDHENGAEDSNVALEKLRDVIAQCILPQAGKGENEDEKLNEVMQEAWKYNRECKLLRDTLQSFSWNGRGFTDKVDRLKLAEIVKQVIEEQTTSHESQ
As to conditions: at 10 µM.

Assay [6] concerns the target Serine/threonine-protein kinase N2 (Homo sapiens) (UniProt Q16513). The conditions noted are these: at 1 µM.
For assay [7] the target is unchanged. The conditions noted are these: at 10 µM.
Assay [8] deals with Tyrosine-protein kinase FRK (Homo sapiens) (UniProt P42685). The conditions noted are these: at 1 µM.
Chain of Tyrosine-protein kinase FRK (Homo sapiens) (P42685 whole entry): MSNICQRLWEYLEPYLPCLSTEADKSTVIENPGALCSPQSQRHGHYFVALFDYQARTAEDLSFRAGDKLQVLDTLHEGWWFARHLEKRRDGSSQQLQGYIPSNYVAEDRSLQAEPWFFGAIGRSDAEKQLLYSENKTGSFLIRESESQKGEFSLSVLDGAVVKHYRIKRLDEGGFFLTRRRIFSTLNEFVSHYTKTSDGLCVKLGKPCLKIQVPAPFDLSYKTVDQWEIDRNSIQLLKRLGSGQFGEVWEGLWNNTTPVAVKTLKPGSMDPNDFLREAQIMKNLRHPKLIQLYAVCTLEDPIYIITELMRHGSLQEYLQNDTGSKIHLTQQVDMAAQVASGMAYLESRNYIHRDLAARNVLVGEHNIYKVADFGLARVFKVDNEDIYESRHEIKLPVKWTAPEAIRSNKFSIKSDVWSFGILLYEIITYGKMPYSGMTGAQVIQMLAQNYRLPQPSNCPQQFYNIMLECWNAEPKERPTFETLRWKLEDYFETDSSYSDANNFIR
Assay [9] shares this target. As to conditions: at 10 µM.
The target of assay [10] is T2, MAP kinase-activated protein kinase 5 (Homo sapiens). As to conditions: at 1 µM.

Chain of Serine/threonine-protein kinase N2 (Homo sapiens) (Q16513 whole entry, looked up): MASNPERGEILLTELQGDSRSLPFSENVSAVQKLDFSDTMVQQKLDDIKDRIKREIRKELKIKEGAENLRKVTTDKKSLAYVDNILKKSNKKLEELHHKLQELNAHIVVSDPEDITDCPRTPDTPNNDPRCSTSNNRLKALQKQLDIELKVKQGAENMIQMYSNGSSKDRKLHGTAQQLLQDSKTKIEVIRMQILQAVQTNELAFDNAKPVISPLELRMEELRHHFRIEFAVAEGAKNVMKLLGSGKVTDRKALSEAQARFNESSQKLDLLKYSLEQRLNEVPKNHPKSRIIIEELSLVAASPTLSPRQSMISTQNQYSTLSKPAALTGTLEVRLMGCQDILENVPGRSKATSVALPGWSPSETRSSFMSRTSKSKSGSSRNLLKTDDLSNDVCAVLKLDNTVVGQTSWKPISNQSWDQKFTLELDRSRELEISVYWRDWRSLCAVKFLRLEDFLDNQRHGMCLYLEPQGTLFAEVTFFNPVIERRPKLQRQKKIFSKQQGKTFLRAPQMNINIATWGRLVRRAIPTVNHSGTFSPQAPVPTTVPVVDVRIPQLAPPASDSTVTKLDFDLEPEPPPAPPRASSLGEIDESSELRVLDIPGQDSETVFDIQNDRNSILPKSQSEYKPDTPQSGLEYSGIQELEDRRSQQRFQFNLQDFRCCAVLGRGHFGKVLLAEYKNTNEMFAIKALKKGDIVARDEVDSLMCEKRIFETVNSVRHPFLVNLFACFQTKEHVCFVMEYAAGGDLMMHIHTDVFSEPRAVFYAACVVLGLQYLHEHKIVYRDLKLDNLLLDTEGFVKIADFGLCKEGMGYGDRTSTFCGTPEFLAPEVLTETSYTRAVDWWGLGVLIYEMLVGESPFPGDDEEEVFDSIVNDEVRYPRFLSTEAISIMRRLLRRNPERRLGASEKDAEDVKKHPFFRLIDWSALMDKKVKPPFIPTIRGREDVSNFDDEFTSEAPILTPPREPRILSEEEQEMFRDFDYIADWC

In the case of `O=C1C(Cl)=C(N2C(=O)CCC2=O)C(=O)c2ccccc21`, the residual activity in assay [1] worked out at 95%; in assay [2] it was 96%; in [3], 101%; in [4] it was 88%; in assay [5], 98%; in [6] it was 86%. Further, the residual activity in [7] was 79%; in assay [8], 88%; in assay [9] it was 96%.

Consider `O=S(=O)(c1cccc2cnccc12)N1CCCNCC1`, for which the residual activity in assay [1] worked out at 57%; in assay [2] it was 17%; in assay [3] it was 68%; in assay [4], 15%; in assay [6], 56%; in [7], 10%.

On to `O=C1NC(=O)c2c1c1c3ccccc3[nH]c1n1cncc21`, for which the residual activity in assay [1] stood at 82%; in assay [2], 89%; in [3] it was 99%; in assay [4] it was 70%; in assay [10], 97%; in [5] it was 71%. Further, the residual activity in assay [6] turned out to be 69%; in [7] it was 61%; in assay [8], 87%; in assay [9], 63%.

Turning to `Oc1cccc(-c2nc(N3CCOCC3)c3oc4ncccc4c3n2)c1`, the residual activity in assay [1] is 120%; in [4], 90%; in [10], 98%.

`CC(C)(C)c1nc2c3ccc(F)cc3c3c(=O)[nH]ccc3c2[nH]1`: the residual activity in assay [1] is 45%; in assay [2], 45%; in assay [3], 30%; in assay [4] it was 19%; in [10] it was 47%; in [5] it was 45%. For the same molecule, the residual activity in assay [6] was 29%; in assay [7], 39%; in assay [8], 74%; in [9], 60%.

As to `c1ccc(-c2cnc(Nc3ccc(OCCN4CCCC4)cc3)s2)cc1`, the residual activity in assay [1] stood at 122%; in assay [2], 136%; in [3], 70%; in [4], 77%; in assay [10], 120%; in [5], 111%. Besides, the residual activity in assay [6] was found to be 102%; in assay [7] it was 100%; in [8] it was 72%; in assay [9], 16%.

Take `O=C(NC(NC(=S)Nc1ccc(F)c([N+](=O)[O-])c1)C(Cl)(Cl)Cl)C(c1ccccc1)c1ccccc1` (configuration not stated): the residual activity in assay [1] came out at 96%; in assay [2], 92%; in [3], 97%; in assay [4], 73%; in [10], 87%; in assay [5] it was 49%. In addition, the residual activity in assay [6] stood at 94%; in assay [7], 102%; in assay [8] it was 71%; in assay [9] it was 47%.

`O=C1NC(=O)C(c2cn(CCCn3ccnc3)c3ccccc23)=C1Nc1ccccc1`: the values for the residual activity in assay [5], in assay [6] and in [7] were 59%, 26% and 11%, respectively.

Take `COc1ccc(CNC(=O)Nc2ncc([N+](=O)[O-])s2)cc1`: the residual activity in [7] turned out to be 81%.

Take `O=c1c(-c2ccc(F)cc2)c(-c2ccncc2)[nH]n1-c1ccc(Cl)cc1`: the values for the residual activity in assay [5] and in assay [9] were 74% and 32%, respectively.

Take `Nc1ncnc2c1cnn2-c1ccccc1`: the residual activity in [10] came out at 94%; in assay [6], 85%; in assay [7], 79%; in assay [9] it was 90%.

In the case of `N#Cc1c(NC(=O)c2cccc3ccccc23)sc2c1CCCC2`, the residual activity in assay [3] was 96%; in assay [4], 87%; in [10], 87%; in assay [5], 93%; in assay [8], 88%; in assay [9] it was 100%.

As to `O=C1Cc2c([nH]c3ccc([N+](=O)[O-])cc23)-c2ccccc2N1`, the residual activity in assay [10] was 80%; in [5] it was 81%; in [8] it was 67%; in assay [9] it was 46%.

Consider `CC(C)N(CCC(=O)c1ccc2ccccc2c1)Cc1ccccc1`, for which the figures for the residual activity in [10] and in assay [5] were 82% and 72%, respectively.

As to `Cn1c2ccccc2c2c3c(c4c5ccccc5n(CCC#N)c4c21)CNC3=O`, the residual activity in assay [6] was found to be 11%; in [7] it was 10%; in [8], 42%; in [9] it was 33%.

For `O=C(c1ccccc1)c1ccc(N2CCOCC2)cc1O`, the residual activity in [3] was determined as 93%; in [4], 80%; in assay [10], 99%; in assay [5] it was 74%; in assay [7] it was 129%; in [8], 89%. The residual activity in assay [9] came to 96%.

As to `NC(=O)c1cccc(-c2cc(Nc3ccc(OC(F)(F)F)cc3)ncn2)c1`, the residual activity in [5] came out at 78%.

In the case of `Fc1ccc(-c2nc3n(c2-c2ccncc2)CCS3)cc1`, the residual activity in [8] came to 99%; in assay [9], 51%.

`O=C1NC(=O)C(c2cn(CCCO)c3ncccc23)=C1c1cnccn1`: the residual activity in assay [3] amounted to 98%; in assay [4], 74%; in assay [6] it was 100%; in assay [7], 87%.

For `CCOc1nc(NC(=O)Cc2cc(OC)ccc2OC)cc(N)c1C#N`, the residual activity in assay [7] was determined as 82%; in assay [9], 74%.

On to `COc1cc2c(cc1OC)-c1n[nH]c(Nc3cccc(F)c3)c1C2`, for which the residual activity is 47% in assay [10] and 65% in assay [5].

Regarding `Nc1nc(Nc2ccc(S(N)(=O)=O)cc2)nn1C(=O)c1c(F)cccc1F`, the residual activity in [10] was 101%; in [5], 70%; in assay [6], 81%; in assay [7] it was 32%; in assay [9], 38%.

As for `NC(=O)c1ccc(-c2nc(-c3ccc4c(c3)OCCO4)c(-c3ccccn3)[nH]2)cc1`, the residual activity in [4] turned out to be 63%; in assay [5], 89%; in [6], 120%; in assay [7] it was 98%; in [8] it was 98%; in assay [9], 89%.

In the case of `O=C(c1cc2cc(O)ccc2[nH]1)c1cc2cc(O)ccc2[nH]1`, the residual activity amounted to 71% in assay [10]; 40% in assay [5]; 72% in [6]; 39% in [7]; 37% in assay [8]; 7% in [9].

As for `NCCNc1ncc(C(N)=O)c(Nc2cccc(C(F)(F)F)c2)n1`, the residual activity was found to be 42% in [10] and 11% in assay [5].

With `CCCCc1c(-c2ccc(O)cc2)[nH]c2nccnc12`, the residual activity in assay [6] was 87%; in assay [7], 85%; in assay [8], 59%; in [9] it was 25%.

As for `N#C/C(=C\c1ccc(O)c(O)c1)C(=O)NCc1ccccc1`, the results for the residual activity in [10] and in assay [5] were 72% and 59%, respectively.

In the case of `Cn1sc(=O)n(Cc2ccccc2)c1=O`, the residual activity in [6] is 91%; in assay [7], 84%; in [8], 88%; in [9] it was 92%.

In the case of `CCOC(=O)c1c(C)[nH]c(/C=C2\C(=O)Nc3ccccc32)c1C`, the residual activity in [10] turned out to be 88%; in assay [5] it was 81%.

Regarding `Nc1nccc(-c2c(-c3ccc(F)cc3)ncn2C2CCNCC2)n1`, the residual activity in assay [10] was determined as 118%; in assay [5], 112%; in assay [7], 82%.

With `O=C(Nc1ccc(Cl)cc1)c1ccccc1NCc1ccncc1`, the residual activity was 60% in assay [10], 51% in [5], 19% in [8] and 1% in assay [9].

As to `O=c1cc(N2CCNCC2)oc2c(-c3ccccc3)cccc12`, the residual activity is 84% in [3]; 81% in assay [4]; 93% in [10]; 99% in assay [5]; 105% in assay [6]; 101% in assay [7]. For the same molecule, the residual activity in [9] was 104%.

Turning to `N#C/C(=C1/Nc2ccccc2S1)c1ccnc(NCCc2cccnc2)n1`, the residual activity stood at 59% in assay [7], 75% in assay [8] and 72% in [9].

`CC(C)[C@H](CO)Nc1nc(Nc2cc(N)cc(Cl)c2)c2ncn(C(C)C)c2n1`: the residual activity in assay [4] was determined as 80%; in assay [10], 92%; in assay [5] it was 56%; in [8] it was 72%; in assay [9], 11%.

Regarding `O=c1cc(N2CCOCC2)oc2c1ccc1ccccc12`, the residual activity in [3] is 91%; in assay [4] it was 99%; in assay [10], 28%; in assay [5], 42%; in assay [6], 101%; in assay [7], 98%. The residual activity in [9] amounted to 90%.

For `CN([C@@H](Cc1ccc(OS(=O)(=O)c2cccc3cnccc23)cc1)C(=O)N1CCN(c2ccccc2)CC1)S(=O)(=O)c1cccc2cnccc12`, the residual activity in assay [3] stood at 67%; in [9] it was 79%.

For `COc1cc2ncnc(Nc3cccc(Cl)c3)c2cc1OC`, the residual activity in assay [7] came to 76%; in [8] it was 53%; in assay [9], 6%.

Consider `COc1ccc(Cl)cc1NC(=O)Nc1cc(C)nc2ccccc12`, for which the residual activity is 79% in [3], 88% in [4], 94% in assay [8] and 129% in assay [9].

Consider `CCN(CC)CCNC(=O)c1c(C)[nH]c(/C=C2\C(=O)Nc3ccc(Cl)cc32)c1C`, for which the residual activity in assay [10] turned out to be 97%; in assay [5], 49%; in assay [6], 52%; in [7], 18%; in assay [8], 31%; in [9] it was 1%.
